Experimental data taken from PubChem BioAssay (NCI).
About 79,000 compounds went through this panel and 15% of them were active in at least one assay; those are over-represented in the sample as a whole. No stated cut-off is given here; in the data, active means growth inhibition above about 70%; inactive means the rest.

Tests used:
[1] = NCI Yeast Anticancer Drug Screen. Data for the rad50 strain (AID 155);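 further: 0% = growth of vehicle-only cultures of the same strain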; settings: S. cerevisiae rad50 strain growth inhibition; at 50.0 µM; stronger effect = higher value
Outline: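 Cells are treated with compound, grown, and their growth is then scored against vehicle-only cultures of the same repair-deficient yeast strain.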

[2] = NCI Yeast Anticancer Drug Screen. Data for the mec2-1 strain (AID 157); settings: S. cerevisiae mec2-1 strain, at 50.0 µM, stronger effect = higher value
Outline: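 Compounds were applied to mec2-1 yeast cells. Their growth was then compared with that of vehicle-treated cultures to give growth inhibition.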

[3] = NCI Yeast Anticancer Drug Screen. Data for the sgs1 mgt1 strain (AID 161);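 further: 0% = growth of cultures given vehicle only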; settings: S. cerevisiae sgs1 mgt1 strain, at 50.0 µM, stronger effect = higher value
Outline: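 This yeast growth screen uses a strain with defined DNA-repair lesions; compound-treated growth is compared with vehicle-treated growth.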

[4] = NCI Yeast Anticancer Drug Screen. Data for the cln2 rad14 strain (AID 165);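 further: 0% = growth equal to vehicle treated cultures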; settings: S. cerevisiae cln2 rad14 strain, at 50.0 µM, stronger effect = higher value
Outline: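 Strain: cln2 rad14 yeast, altered in cell cycle control and DNA damage repair. Read-out: growth inhibition vs vehicle.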

[5] = NCI Yeast Anticancer Drug Screen. Data for the bub3 strain (AID 167); settings: S. cerevisiae bub3 mutant strain, at 50.0 µM, stronger effect = higher value
Outline: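 Part of a panel of yeast mutants defective in DNA damage repair or cell cycle regulation. Each strain is grown with compound, and inhibition is calculated relative to solvent-treated cultures.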

[6] = NCI Yeast Anticancer Drug Screen. Data for the mlh1 rad18 strain (AID 175); settings: S. cerevisiae mlh1 rad18 strain growth inhibition; at 50.0 µM; stronger effect = higher value
Outline: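 A repair-deficient yeast strain is exposed to test compound, and growth is scored relative to vehicle-treated controls.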

Measured: growth inhibition

CCOC(=N)Cc1ccccc1
inactive: [1] 3.7% | [2] 21.1% | [3] 4.6% | [4] -10.8% | [5] 23.4% | [6] -27.9%

Cc1nc(C(=O)N=C(N)N)c(N)nc1-c1ccccc1
inactive: [1] -22.6% | [2] -4.3% | [3] -7.7% | [4] -28.2% | [5] -4.8% | [6] -4%

CC1=NN2C(=O)C(C)SC2=NC(C)(C)C1 (stereo not given)
inactive: [1] -5.6% | [2] -17.9% | [3] -3.15% | [4] 29.2% | [5] -8.2% | [6] -16.3%

O=C(Nc1ccc(Cl)cc1C(=O)O)c1ccc([N+](=O)[O-])cc1
inactive: [1] 23.1% | [2] 18.2% | [3] 26.7% | [4] 38.8% | [5] 23.9% | [6] 53.2%

O=COCc1ccc(Cl)cc1Cl
inactive: [1] 16.9% | [2] -2.75% | [3] -5.65% | [4] 5% | [5] -1.35% | [6] -11.7%

CN1CCN(CC2C3CCC(C3)C2O)CC1 (stereo not given)
inactive: [1] -9% | [2] -18.4% | [3] -16.1% | [4] 4.4% | [5] -4.7% | [6] -0.6%

NCC(O)CN
inactive: [1] -13.8% | [2] -0.75% | [3] -2.75% | [4] -8.2% | [5] -0.55% | [6] 1.45%

CC[C@H]1OC(=O)[C@H](C)[C@@H](OC2CC(C)(OC)C(O)C(C)O2)[C@H](C)[C@@H](OC2OC(C)CC(N(C)C)C2OC(=O)CCC2CCCC2)[C@](C)(O)C[C@@H](C)C(=O)[C@H](C)[C@@H](O)[C@]1(C)O (stereo not given in full)
inactive: [1] 3.25% | [2] -6.95% | [3] 4.05% | [4] 0.65% | [5] 7.3% | [6] -9.55%

CC(C)Cn1cnc2c(SCc3ccccn3)nc(N)nc21
inactive: [1] -6.45% | [2] -17.4% | [3] -10.2% | [4] -30.6% | [5] -48.5% | [6] -17.4%

CN(C)C1C(CO)C(CO)C1(C)C (stereo not given)
inactive: [1] -5.5% | [2] -8.5% | [3] -3.9% | [4] -11.9% | [5] -2.25% | [6] -7.55%

O=C1CCCCC/C1=C\O
inactive: [1] 2.8% | [2] -12.1% | [3] -10.6% | [4] -11.9% | [5] -23.9% | [6] 5.15%

Cc1ccc(NC(=O)CCC(=O)C2CC(=O)CCC2=O)cc1C (stereo not given)
inactive: [1] -22.6% | [2] -14.8% | [3] -0.7% | [4] 5.75% | [5] 6.4% | [6] -9.9%

CCOC(=O)/C(C#N)=C\C1(C)CCC(C)=CO1 (stereo not given)
inactive: [1] -1.8% | [2] -8.65% | [3] -7.9% | [4] -31.6% | [5] -4.85% | [6] -3.25%

CSC(C(=O)O)c1cc(-c2c(Cl)cccc2Cl)no1 (stereo not given)
inactive: [1] -1.95% | [2] 23.8% | [3] 29% | [4] 8.85% | [5] 24.4% | [6] 22.9%

Oc1ccc(O)c(-n2cccn2)c1-n1cccn1
inactive: [1] -0.85% | [2] -4.55% | [3] -1.6% | [4] 6.3% | [5] 0% | [6] -2.75%

O=C(O)CCCCCCCCC(=O)O
inactive: [1] -7.55% | [2] -39% | [3] 7.9% | [4] -12.6% | [5] -23.8% | [6] -17.6%

CC(=O)c1cccc(NC(=O)N2CCCCC2C)c1 (stereo not given)
inactive: [1] -4.9% | [2] 29.9% | [3] 8.9% | [4] -13.3% | [5] 15.2% | [6] -12.8%

CCCCOCCOCCOC(=O)c1ccc(C)cc1
inactive: [1] 3.9% | [2] -11% | [3] -13.8% | [4] -49.9% | [5] 46% | [6] 11%

CC1C(c2ccccc2O)c2cc3c(cc2OC1N1CCOCC1)OCO3 (stereo not given)
inactive: [1] -24.9% | [2] -13.6% | [3] 7.45% | [4] -5.75% | [5] -18.2% | [6] -29.1%

COC(=O)/C(=C\SCc1ccccc1)NC(C)=O
inactive: [1] 0.45% | [2] 6.7% | [3] -1.55% | [4] -7.7% | [5] -24.2% | [6] -20.8%

CC(C)CC(NC(=O)CCCCCl)C(=O)O (stereo not given)
inactive: [1] -1.85% | [2] -4.65% | [3] 0.25% | [4] 2.75% | [5] -3.4% | [6] 6.05%

Cc1ccccc1N=Cc1ccccc1O.[Co]
inactive: [1] 12.2% | [2] 11.2% | [3] 27.4% | [4] -17.4% | [5] 0.3% | [6] 32%

COc1cccc2c1CCC(=O)C2
inactive: [1] -31.7% | [2] -44.8% | [3] -35.1% | [4] 8% | [5] -44.8% | [6] -18.3%

CC(=O)c1sc2c(c1OC(=O)c1ccc(Cl)cc1)c(=O)n(-c1ccccc1)c(=S)n2-c1ccccc1
inactive: [1] 9.55% | [2] -8.9% | [3] -11.2% | [4] 7.95% | [5] 11.9% | [6] 9.05%

O=C(NCCc1c[nH]c2ccccc12)C(F)(F)F
inactive: [1] -15.8% | [2] 7.6% | [3] 18.2% | [4] 6.85% | [5] 29.2% | [6] 0.3%

O=C(Oc1ccc(OC(=O)c2ccccc2)c(C2CCCCCC2)c1)c1ccccc1
inactive: [1] 32.9% | [2] -1.75% | [3] 25.1% | [4] 14.3% | [5] 7.1% | [6] 9%

NC(=O)C(=O)N/N=C1\C(=O)N(c2ccc(Cl)cc2Cl)C(=O)C1C(=O)Nc1ccc(Cl)cc1Cl (stereo not given)
inactive: [1] -0.65% | [2] -0.55% | [3] -15.5% | [4] 22.4% | [5] -14.2% | [6] -16.3%

O=C(N=C1[Se]C(=Nc2ccccc2)C(=Nc2ccccc2)N1c1ccc(Cl)cc1)c1ccccc1
inactive: [1] -13.8% | [2] -10.4% | [3] -27.1% | [4] -22.9% | [5] -9.25% | [6] -21.4%

CC(=O)NC1CC2c3ccccc3C1([N+](=O)[O-])c1ccccc12 (stereo not given)
inactive: [1] 4.1% | [2] 17.6% | [3] 15.6% | [4] 6.45% | [5] -4.6% | [6] -3.9%

O=C(Nc1ccc2c(c1)Cc1cccc(F)c1-2)C(F)(F)F
inactive: [1] 4.7% | [2] -1.45% | [3] 2.9% | [4] -1.5% | [5] 36.7% | [6] 7.3%

Cc1nc2c(=O)n(C)c(=O)n(C)c2nc1CCC(=O)O
inactive: [1] -16.1% | [2] -3.9% | [3] -1.4% | [4] -52.5% | [5] 5.2% | [6] -5.6%

COC(=O)C(CSSCC(C(=O)NC(Cc1ccccc1)C(=O)NCC(=O)OC(C)(C)C)N1C(=O)CCC1=O)NC(=O)OCc1ccccc1 (stereo not given)
inactive: [1] -29.2% | [2] 11.4% | [3] -5.45% | [4] -45.4% | [5] -51.4% | [6] 18.9%

c1ccc(OB(Oc2ccccc2)Oc2ccccc2)cc1
inactive: [1] 12.2% | [2] 6.65% | [3] -7.25% | [4] -39% | [5] 4.2% | [6] -6.7%

CCCC1OCC(CC)C(CCC)O1 (stereo not given)
inactive: [1] 25.5% | [2] 4.95% | [3] 6.25% | [4] -37% | [5] 7.4% | [6] 2.7%

COc1ccc(Cl)cc1NC(=O)c1cccc(Cl)c1
inactive: [1] 18.8% | [2] 16.9% | [3] 7.8% | [4] 10.9% | [5] 30.1% | [6] -0.3%

N#Cc1ccc(Oc2ccc(C#N)cc2)cc1
inactive: [1] 12.2% | [2] -19.6% | [3] -8.45% | [4] 18.4% | [5] -0.4% | [6] -1.1%

COc1cc(C(c2cc3c(cc2O)OCO3)N2CCCC2)cc(OC)c1OC (stereo not given)
inactive: [1] -13.2% | [2] 17.9% | [3] -13.9% | [4] 13% | [5] -5.3% | [6] -7.85%

CC(CC(C)(C)C)C(=O)NC(N)=O (stereo not given)
inactive: [1] 29.3% | [2] -4.05% | [3] -7.95% | [4] -0.6% | [5] 8.65% | [6] 7.6%

CC1(c2ccccc2)OC1(C)c1ccccc1 (stereo not given)
inactive: [1] 5.7% | [2] -5.6% | [3] -7.65% | [4] -17.1% | [5] 21.1% | [6] 28.8%

CC(=O)OCC(OC(C)=O)C1OC2OC(C)(C)OC2C1OS(C)(=O)=O (stereo not given)
inactive: [1] 15.2% | [2] 10.3% | [3] 17.6% | [4] -27.6% | [5] 28.6% | [6] 4.95%
